# Results published in PubChem BioAssay (Tox21).
# Unmarked numbers belong to inactive results. Calls follow the shape of the dose curve; as a rule, active = well fitted curve in the direction sought with a large enough effect in the repeat runs; inconclusive = weak or mixed curves; inactive = flat fitted curve, though single readings scatter. Non-standard residues stand in square brackets, D forms with d. Residues, ends and D or L forms follow the SMILES beside them. *: point of attachment. Sta = CC(C)C[C@H](N)[C@@H](O)CC(=O)O; Isovaleryl = CC(C)CC(=O)*
# Experiment: qHTS assay to test for compound auto fluorescence at 460 nm (blue) in HepG2 cells (AID 720687)
# Settings: autofluorescence 405/460 nm, 1 h; series mostly up to 91.3 µM; fluorescence, % of fluorescent control: at the top concentration
# Summary of the method: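 HepG2 cells in MEM with 10% FBS, attached overnight at 37 C, were exposed to compound or DMSO for 1 hr at 37 C, 5% CO2. Blue fluorescence was read at 405/460 nm, with triamterene as reference fluorophore.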
# % is scaled to controls: 0 for no effect and ±100 for the full control effect.
row,Compound,"fluorescence, % of fluorescent control"
1,COC(=O)c1c(C)cc(O)c(C)c1O,-0.0038%
2,CCCCCCCOC(C)=O,-0.0212%
3,O=C[C@@H](O)[C@H](O)[C@H](O)CO,0.163%
4,CCCCCC(=O)CC,-0.0746% [at 95.7 µM]
5,CC(C)CC(=O)N[C@H](C(=O)N[C@H](C(=O)N[C@@H](CC(C)C)[C@@H](O)CC(=O)N[C@@H](C)C(=O)N[C@@H](CC(C)C)[C@@H](O)CC(=O)O)C(C)C)C(C)C (Isovaleryl-VV[Sta]A[Sta]-OH),0.0203% [at 46 µM]
6,CCC(C)(C)C,0.114% [at 95.7 µM]
7,CCCCCCCCOCCC#N,0.0061%
8,Cc1ccc(O)c([N+](=O)[O-])c1,-0.0687% [at 95.7 µM]
9,CC1(C)CC(N)CC(C)(C)N1,0.0244%
10,O=C(O)P(=O)(O)O,0.004% [at 46 µM]
